# Reference: PubChem BioAssay (NCI)
# This is part of a sample that, as a whole, favours compounds with a hit. Of some 83,000 tested, about 20% had one in any assay.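 Cell lines were cultured in 96-well plates, exposed to a single compound concentration, and assessed for percent growth 48 hours later.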 Unmarked numbers belong to inactive results. Active and inactive are the calls of the source. The calls were made as follows: active = growth percent below 10; inactive = the rest.
# Key:
# Assay in all cases: NCI-60 one-dose screen, 48 h (100 = growth as untreated, 0 = no growth, -100 = all killed)
# Conditions in all cases: 10 µM unless noted
# [1] = test system: DU-145 prostate
# [2] = test system: K-562 leukemia
# [3] = test system: MALME-3M melanoma
# [4] = test system: MDA-MB-231 breast
# [5] = test system: RXF 393 renal
# [6] = test system: SF-268 CNS
# [7] = test system: SF-295 CNS
# [8] = test system: SF-539 CNS
# [9] = test system: UACC-257 melanoma
# [10] = test system: M14 melanoma
SMILES,growth [1],growth [2],growth [3],growth [4],growth [5],growth [6],growth [7],growth [8],growth [9],growth [10]
CCCn1c2cc(OCc3cn(-c4ccc(Cl)cc4)nn3)ccc2c2ccnc(C)c21,95.7%,34.9%,98.7%,64.6%,73%,95.1%,81.6%,87.3%,61%,76.4%
COc1cc(C2=N/C(=C\c3cc4ccccc4nc3Oc3ccccc3)C(=O)N2C(=N)N)cc(OC)c1OC,80.4%,82.3%,57.8%,42.4%,42%,30.7%,55.1%,33.4%,76.4%,74.2%
CCOc1ccc(C2N(c3cc(OC)c(OC)c(OC)c3)C(=O)C2(F)F)cc1 (stereo not given),30.1%,8.49% (active),63.1%,46.1%,54.2%,52.4%,56.3%,10.8%,58.7%,27.5%
CC(C)CSc1nc(Nc2ccccc2)c(C#N)c(-c2ccc(F)cc2)n1,75.9%,50.7%,-5.57% (active),-3.62% (active),2.42% (active),37.7%,16.2%,22.4%,66.2%,31.6%
COc1cc(C2CC(c3ccc(Nc4nc(NCCO)nc(NCCO)n4)cc3)=NN2c2cc(Cl)cc(Cl)c2)cc(OC)c1OC (stereo not given),12.8%,2.02% (active),-66.3% (active),-19.2% (active),-42.5% (active),-33.3% (active),6.18% (active),-61.3% (active),13.2%,-14.3% (active)
CC(=O)Oc1ccc(O)cc1,102%,96.7%,102%,95.4%,115%,98.8%,101%,101%,83%,98.3%
COc1cc2nc3c(=O)n(-c4ccc(C#N)cc4)cnn3c(=O)c2cc1OC,103%,106%,87.5%,103%,100%,88.5%,99.8%,94.9%,110%,94.1%
Nc1c(C(=O)Nc2ccccn2)sc2nc3c(cc12)C(=O)CCC3,5.74% (active),22.2%,58.2%,51.6%,1.88% (active),53.1%,16.2%,14.6%,69.8%,18.3%
Nc1c(C(=O)Nc2ccccn2)sc2nc3c(cc12)CCCCCC3,11.4%,7.85% (active),20.7%,49.4%,-8.82% (active),35.6%,0.944% (active),6.92% (active),49.5%,7.38% (active)
COc1ccc(-c2[nH]c3ccc(OC)cc3c2C=C(C#N)C#N)cc1,12.5%,4.8% (active),60%,53.7%,34.4%,52.7%,-47.1% (active),23.2%,60.2%,-13.3% (active)
CCOCCc1c(O)nc(SC)[nH]c1=O,107%,112%,130%,111%,161%,116%,113%,93.7%,23.9%,98.9%
COc1ccc2[nH]c(-c3ccccc3)c(C=C(C#N)C#N)c2c1,35.2%,-11.9% (active),55.1%,57.9%,22.4%,49.1%,-35.2% (active),14%,69.8%,5.54% (active)
N#Cc1c(-c2ccc(F)cc2)nc(N/N=C/c2c[nH]c3ccccc23)nc1N1CCOCC1,46.6%,5.72% (active),-63.5% (active),53.1%,-34.2% (active),68.8%,-17.4% (active),52.8%,-48.8% (active),-0.73% (active)
O=C(C[n+]1cccc2cc(Cl)ccc21)c1ccc2c(c1)CCCC2,10.5%,10.6%,-30.9% (active),5.63% (active),62%,27.6%,47.2%,-10.9% (active),5.48% (active),32.6%
COc1cc(/C=C/C(=O)c2cccs2)ccc1OCc1ccc(Cl)nc1,47.7%,41.3%,81.9%,82.8%,94.9%,85.1%,105%,91%,91.3%,82%
COC(=O)/C=C/c1cc(OC)c2c(c1)[C@@H](C(=O)OC)[C@H](c1ccc(OC)c(OC)c1)O2,14%,10.8%,44.3%,53.4%,-12.2% (active),59.6%,18.4%,-7.1% (active),44.7%,2.02% (active)
O=C1Nc2ccc(Cl)cc2/C1=N/c1nc(-c2ccc(F)cc2)cs1,69.8%,14.6%,53.6%,31.3%,37%,46%,39.6%,48.6%,36.5%,38.7%
O=C(CN1N=C(c2ccc(F)cc2)CCC1=O)Nc1nc2ccccc2s1,84.6%,30.1%,-70.4% (active),-85.5% (active),45.8%,48%,-46.9% (active),-82.6% (active),88.1%,41.4%
COc1ccc2nc(-c3ccc(OC)c(OC)c3)cc(-c3nnc(SCC(=O)Nc4ccc(C(C)=O)cc4)o3)c2c1,108%,99.2%,109%,99.5%,102%,104%,100%,96%,101%,105%
C=C1C(=O)O[C@H]2[C@H]1CC/C(COC(=O)CCC(=O)OC/C1=C/CC[C@@]3(C)O[C@H]3[C@H]3OC(=O)C(=C)[C@@H]3CC1)=C\CC[C@@]1(C)O[C@@H]21,18.7%,3.55% (active),-5.56% (active),-0.376% (active),-71.4% (active),78.8%,98.4%,16.6%,21.4%,1.21% (active)
Cc1cc(C)n(-c2nc(-c3cccs3)c(C#N)c(=O)[nH]2)n1,101%,87.4%,92.6%,108%,115%,82.3%,92.3%,97.5%,98.7%,101%
CN1CCN(S(=O)(=O)O[C@@H]2C(=O)N(c3cc4c5ccccc5ccc4c4ccccc34)[C@H]2c2ccc(F)cn2)CC1,94.4%,74.7%,115%,38.8%,77.6%,79.7%,96.5%,104%,88.1%,90.9%
O=C(CSC(=S)N1CCCCC1)Nc1ccccc1,106%,90.2%,101%,103%,110%,93.3%,103%,101%,92.4%,98.6%
CC(=O)O[C@@H]1C[C@]2(C)[C@H]3[C@H](O)C[C@@H]4C5=CC(C)(C)CC[C@]5(C)CC[C@@]4(C)[C@]3(C)CC[C@H]2C(C)(C)[C@H]1O,107%,108%,107%,113%,111%,101%,104%,102%,110%,99.3%
CN1C(=O)c2cc(Cl)nc3c(NC(=O)c4cccc(Cl)c4)c(Cl)c(NC(=O)c4cccc(Cl)c4)c1c23,4.2% (active),-43.3% (active),-56.1% (active),-40.2% (active),-88.9% (active),3.08% (active),88.1%,9.56% (active),-49.3% (active),-21.1% (active)
O=C(Nc1ccccc1)NS(=O)(=O)c1c[nH]c(=S)[nH]c1=O,105%,103%,100%,105%,127%,97.1%,97.8%,99.8%,92.5%,104%
N#Cc1nc(-c2ccccc2)oc1S(=O)(=O)NCC(c1ccc(Cl)cc1)N1CCCCC1 (stereo not given),84.4%,8.67% (active),96.8%,89.3%,101%,78%,102%,87.5%,88.1%,76.4%
